This note sets out measurements from PMC7862700, “An all-to-all approach to the identification of sequence-specific readers for epigenetic DNA modifications on cytosine”.

What all share (test): DAPPL (digital affinity profiling via proximity ligation, sequencing); 10 mM Tris-HCl pH 7.5, 50 mM NaCl, 1 mM DTT, 4% glycerol, room temperature, 30 min; GST-TFs on glutathione beads, 16-mer random dsDNA library, 0.1% formaldehyde crosslink after washing; high values mean tight binding
The target of one assay is T1, FEV (Homo sapiens, UniProt Q99581 1-238).
T1 sequence: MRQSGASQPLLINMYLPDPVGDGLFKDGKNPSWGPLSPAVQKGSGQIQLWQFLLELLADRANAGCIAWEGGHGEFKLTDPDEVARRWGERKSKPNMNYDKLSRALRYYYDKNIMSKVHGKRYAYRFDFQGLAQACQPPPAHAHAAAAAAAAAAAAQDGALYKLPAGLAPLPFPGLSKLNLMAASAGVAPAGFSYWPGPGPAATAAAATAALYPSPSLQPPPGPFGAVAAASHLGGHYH
The note with it: protein: recombinant; tags: N-terminal GST; dsDNA, one strand shown. The method, boiled down: (§1)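 Each value of binding signal is a hexamer's read frequency for a factor divided by the same hexamer's frequency in the tag-only sample. Barcoded, bead-captured GST fusions of human transcription factors made in yeast were pooled with that sample and incubated with 200 nmole of a random double-stranded 16-mer DNA library in Tris/NaCl/DTT/glycerol buffer at room temperature for 30 min. Washing, 0.1% formaldehyde crosslinking, proximity ligation, PCR and Illumina NextSeq500 sequencing followed.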

In another assay the target is ETV5 (Homo sapiens, UniProt P41161 1-510). The conditions noted are these: protein: recombinant; tags: N-terminal GST; dsDNA, one strand shown. Put shortly:
as §1

A further assay addresses HSF1 (Homo sapiens, UniProt Q00613 1-529). The note with it: protein: recombinant; tags: N-terminal GST; chain copies: 3; dsDNA, one strand shown. Put shortly: as §1
For another assay, the target named is T2, SPIC (Homo sapiens, UniProt Q8N5J4 1-248).
T2 sequence: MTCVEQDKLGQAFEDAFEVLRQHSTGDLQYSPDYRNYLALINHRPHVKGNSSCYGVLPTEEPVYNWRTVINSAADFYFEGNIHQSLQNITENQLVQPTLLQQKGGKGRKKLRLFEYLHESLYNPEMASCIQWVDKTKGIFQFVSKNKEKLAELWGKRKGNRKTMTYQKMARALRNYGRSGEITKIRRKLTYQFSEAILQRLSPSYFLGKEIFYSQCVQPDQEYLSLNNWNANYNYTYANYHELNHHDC
The conditions noted are these: protein: recombinant; tags: N-terminal GST; dsDNA, one strand shown. The method, boiled down: as §1

Another assay deals with ELF4 (Homo sapiens, UniProt Q99607 1-663). The note with it: protein: recombinant; tags: N-terminal GST; dsDNA, one strand shown. Put shortly: as §1
Chain of ELF4 (Q99607 whole entry): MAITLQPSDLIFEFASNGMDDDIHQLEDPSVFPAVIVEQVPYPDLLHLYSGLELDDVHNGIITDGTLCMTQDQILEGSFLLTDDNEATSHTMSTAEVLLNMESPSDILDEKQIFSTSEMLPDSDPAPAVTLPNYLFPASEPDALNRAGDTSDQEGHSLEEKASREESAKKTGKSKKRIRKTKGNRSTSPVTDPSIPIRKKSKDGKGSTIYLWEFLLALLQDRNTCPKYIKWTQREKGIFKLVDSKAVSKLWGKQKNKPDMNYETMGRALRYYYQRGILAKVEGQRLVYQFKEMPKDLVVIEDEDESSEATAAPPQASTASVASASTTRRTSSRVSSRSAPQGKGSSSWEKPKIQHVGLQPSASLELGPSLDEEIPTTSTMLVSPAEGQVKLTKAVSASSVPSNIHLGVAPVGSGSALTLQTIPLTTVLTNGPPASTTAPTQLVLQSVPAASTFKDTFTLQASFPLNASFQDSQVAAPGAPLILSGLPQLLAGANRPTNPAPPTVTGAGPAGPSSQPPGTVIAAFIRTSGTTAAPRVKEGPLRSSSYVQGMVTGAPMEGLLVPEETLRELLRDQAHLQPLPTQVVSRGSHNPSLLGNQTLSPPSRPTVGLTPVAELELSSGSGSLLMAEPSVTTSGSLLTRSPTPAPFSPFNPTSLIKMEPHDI
The target in the next assay is T3, ELK4 (Homo sapiens, UniProt P28324-2 1-405).
T3 sequence: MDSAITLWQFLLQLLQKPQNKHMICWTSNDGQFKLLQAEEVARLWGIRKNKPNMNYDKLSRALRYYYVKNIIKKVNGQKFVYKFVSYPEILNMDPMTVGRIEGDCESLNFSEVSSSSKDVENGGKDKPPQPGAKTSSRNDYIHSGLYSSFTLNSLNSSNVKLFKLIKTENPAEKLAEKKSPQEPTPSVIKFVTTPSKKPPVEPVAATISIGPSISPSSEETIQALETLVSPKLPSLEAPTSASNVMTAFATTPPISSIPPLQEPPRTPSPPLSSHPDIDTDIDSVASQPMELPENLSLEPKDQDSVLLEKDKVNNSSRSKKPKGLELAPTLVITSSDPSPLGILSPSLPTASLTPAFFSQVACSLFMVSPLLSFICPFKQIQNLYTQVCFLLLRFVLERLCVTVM
The conditions noted are these: protein: recombinant; tags: N-terminal GST; dsDNA, one strand shown. The method, boiled down: as §1

The target in another assay is T4, ETV2 (Homo sapiens, UniProt O00321 1-342).
T4 sequence: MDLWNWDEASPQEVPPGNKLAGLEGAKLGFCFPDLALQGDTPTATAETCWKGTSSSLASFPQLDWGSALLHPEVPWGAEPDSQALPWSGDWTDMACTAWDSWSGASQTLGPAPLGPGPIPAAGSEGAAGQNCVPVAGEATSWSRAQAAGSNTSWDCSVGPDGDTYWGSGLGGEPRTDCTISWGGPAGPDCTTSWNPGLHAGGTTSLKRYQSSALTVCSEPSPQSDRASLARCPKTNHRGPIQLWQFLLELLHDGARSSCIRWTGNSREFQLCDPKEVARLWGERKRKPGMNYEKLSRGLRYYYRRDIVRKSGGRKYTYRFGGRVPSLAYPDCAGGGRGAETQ
The note with it: protein: recombinant; tags: N-terminal GST; dsDNA, one strand shown. The method, boiled down:
as §1

For another assay, the target named is T5, ELF3 (Homo sapiens, UniProt P78545 1-371).
T5 sequence: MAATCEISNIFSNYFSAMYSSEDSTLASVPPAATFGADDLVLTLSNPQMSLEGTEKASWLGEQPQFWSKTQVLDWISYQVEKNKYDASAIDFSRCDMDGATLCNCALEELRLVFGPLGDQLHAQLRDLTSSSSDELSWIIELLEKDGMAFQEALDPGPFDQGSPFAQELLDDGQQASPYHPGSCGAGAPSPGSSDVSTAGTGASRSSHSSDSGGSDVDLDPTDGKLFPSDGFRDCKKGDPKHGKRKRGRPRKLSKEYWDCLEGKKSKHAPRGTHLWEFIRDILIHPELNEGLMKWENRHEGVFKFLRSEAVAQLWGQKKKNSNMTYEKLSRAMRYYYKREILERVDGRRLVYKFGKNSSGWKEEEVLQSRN
The note with it: protein: recombinant; tags: N-terminal GST; dsDNA, one strand shown. The method, boiled down: as §1

Another assay has as its target CRX (Homo sapiens, UniProt O43186 1-299). The conditions noted are these: protein: recombinant; tags: N-terminal GST; dsDNA, one strand shown. Put shortly:
as §1

The target in another assay is ETV1 (Homo sapiens, UniProt P50549 1-477). The conditions noted are these: protein: recombinant; tags: N-terminal GST; dsDNA, one strand shown. Put shortly: as §1
Chain of ETV1 (P50549 whole entry): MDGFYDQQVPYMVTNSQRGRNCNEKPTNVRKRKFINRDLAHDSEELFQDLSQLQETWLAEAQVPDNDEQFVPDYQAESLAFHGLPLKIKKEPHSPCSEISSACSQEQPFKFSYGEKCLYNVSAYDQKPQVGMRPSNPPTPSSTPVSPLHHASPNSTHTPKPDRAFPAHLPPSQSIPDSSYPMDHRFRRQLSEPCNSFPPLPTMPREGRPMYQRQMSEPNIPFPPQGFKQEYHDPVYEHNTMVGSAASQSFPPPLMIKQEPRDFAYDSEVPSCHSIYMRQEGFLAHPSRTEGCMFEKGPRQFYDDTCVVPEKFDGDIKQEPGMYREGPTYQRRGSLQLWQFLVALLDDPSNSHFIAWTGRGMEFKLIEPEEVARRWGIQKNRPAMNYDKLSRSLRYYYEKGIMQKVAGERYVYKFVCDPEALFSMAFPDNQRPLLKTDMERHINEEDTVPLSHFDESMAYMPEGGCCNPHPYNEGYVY
The next assay deals with T6, ERF (Homo sapiens, UniProt P50548 1-548).
T6 sequence: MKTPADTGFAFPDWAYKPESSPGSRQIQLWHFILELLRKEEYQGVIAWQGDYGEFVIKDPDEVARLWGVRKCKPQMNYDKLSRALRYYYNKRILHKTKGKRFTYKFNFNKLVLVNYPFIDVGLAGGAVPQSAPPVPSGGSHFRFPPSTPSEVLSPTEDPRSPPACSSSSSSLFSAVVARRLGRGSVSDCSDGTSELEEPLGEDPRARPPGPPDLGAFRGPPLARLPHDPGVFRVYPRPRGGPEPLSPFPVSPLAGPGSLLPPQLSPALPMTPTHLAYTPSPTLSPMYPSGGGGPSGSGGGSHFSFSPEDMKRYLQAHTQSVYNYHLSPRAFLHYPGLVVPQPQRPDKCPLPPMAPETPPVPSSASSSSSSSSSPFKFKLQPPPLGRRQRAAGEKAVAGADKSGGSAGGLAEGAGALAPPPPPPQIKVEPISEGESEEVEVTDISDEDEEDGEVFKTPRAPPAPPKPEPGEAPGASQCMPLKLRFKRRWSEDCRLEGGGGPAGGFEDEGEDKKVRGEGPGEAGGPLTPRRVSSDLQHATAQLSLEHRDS
The note with it: protein: recombinant; tags: N-terminal GST; dsDNA, one strand shown. Put shortly: as §1

A further assay has as its target T7, ETV3L (Homo sapiens, UniProt Q6ZN32 1-361).
T7 sequence: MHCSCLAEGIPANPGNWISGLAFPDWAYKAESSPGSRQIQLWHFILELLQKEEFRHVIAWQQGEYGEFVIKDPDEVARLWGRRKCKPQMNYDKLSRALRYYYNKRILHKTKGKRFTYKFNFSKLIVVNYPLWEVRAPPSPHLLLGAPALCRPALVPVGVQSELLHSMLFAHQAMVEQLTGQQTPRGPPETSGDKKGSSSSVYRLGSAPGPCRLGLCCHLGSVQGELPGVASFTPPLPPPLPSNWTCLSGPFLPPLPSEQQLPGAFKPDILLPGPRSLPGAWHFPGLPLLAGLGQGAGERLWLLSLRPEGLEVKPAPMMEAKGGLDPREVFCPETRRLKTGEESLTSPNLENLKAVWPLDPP
The note with it: protein: recombinant; tags: N-terminal GST; dsDNA, one strand shown. The method, boiled down: as §1

Another assay has as its target T8, ETS2 (Homo sapiens, UniProt P15036 1-469).
T8 sequence: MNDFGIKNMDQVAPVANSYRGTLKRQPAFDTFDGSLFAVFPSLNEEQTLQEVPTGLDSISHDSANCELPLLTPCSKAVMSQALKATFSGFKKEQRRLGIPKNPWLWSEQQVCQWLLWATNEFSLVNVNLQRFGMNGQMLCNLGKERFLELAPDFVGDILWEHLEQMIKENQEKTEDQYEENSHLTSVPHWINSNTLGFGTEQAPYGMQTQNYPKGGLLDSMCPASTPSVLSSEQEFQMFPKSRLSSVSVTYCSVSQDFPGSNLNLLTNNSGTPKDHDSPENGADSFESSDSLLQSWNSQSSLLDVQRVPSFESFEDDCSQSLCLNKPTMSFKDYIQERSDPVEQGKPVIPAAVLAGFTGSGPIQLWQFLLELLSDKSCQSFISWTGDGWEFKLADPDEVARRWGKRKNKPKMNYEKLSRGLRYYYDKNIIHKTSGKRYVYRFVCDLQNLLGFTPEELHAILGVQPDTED
The conditions noted are these: protein: recombinant; tags: N-terminal GST; dsDNA, one strand shown. Put shortly: as §1

In another assay the target is T9, SPDEF (Homo sapiens, UniProt O95238 1-335).
T9 sequence: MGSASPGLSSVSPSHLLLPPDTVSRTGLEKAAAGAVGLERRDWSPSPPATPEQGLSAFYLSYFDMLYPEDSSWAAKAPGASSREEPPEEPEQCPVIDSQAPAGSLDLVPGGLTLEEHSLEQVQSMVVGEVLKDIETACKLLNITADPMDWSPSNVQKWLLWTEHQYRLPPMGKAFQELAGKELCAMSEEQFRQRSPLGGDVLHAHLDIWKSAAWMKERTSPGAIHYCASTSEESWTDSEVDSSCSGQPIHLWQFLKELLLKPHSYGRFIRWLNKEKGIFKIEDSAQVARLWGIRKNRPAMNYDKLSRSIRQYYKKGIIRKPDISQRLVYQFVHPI
The note with it: protein: recombinant; tags: N-terminal GST; dsDNA, one strand shown. Put shortly: as §1

The target of another assay is T10, ETV7 (Homo sapiens, UniProt Q9Y603 1-341).
T10 sequence: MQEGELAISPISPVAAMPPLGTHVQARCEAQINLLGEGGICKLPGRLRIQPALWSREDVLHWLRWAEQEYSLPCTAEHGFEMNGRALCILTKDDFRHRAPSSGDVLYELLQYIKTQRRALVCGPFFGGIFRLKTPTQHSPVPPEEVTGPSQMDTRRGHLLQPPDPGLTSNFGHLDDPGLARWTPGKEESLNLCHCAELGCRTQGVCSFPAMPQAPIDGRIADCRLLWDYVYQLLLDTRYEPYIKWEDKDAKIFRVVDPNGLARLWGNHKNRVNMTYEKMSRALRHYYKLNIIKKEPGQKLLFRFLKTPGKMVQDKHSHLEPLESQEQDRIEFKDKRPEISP
The conditions noted are these: protein: recombinant; tags: N-terminal GST; dsDNA, one strand shown. Put shortly:
as §1

A further assay deals with T11, ELF5 (Homo sapiens, UniProt Q9UKW6-2 1-255).
T11 sequence: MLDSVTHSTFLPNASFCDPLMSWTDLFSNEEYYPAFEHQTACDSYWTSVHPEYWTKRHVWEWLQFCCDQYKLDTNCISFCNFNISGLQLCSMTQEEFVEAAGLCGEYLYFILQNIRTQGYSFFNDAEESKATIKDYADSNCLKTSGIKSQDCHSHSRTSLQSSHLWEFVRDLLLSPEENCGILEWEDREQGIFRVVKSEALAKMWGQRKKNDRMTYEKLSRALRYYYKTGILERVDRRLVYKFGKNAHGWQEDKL
The note with it: protein: recombinant; tags: N-terminal GST; dsDNA, one strand shown. Put shortly: as §1

Another assay concerns the target T12, ETV3 (Homo sapiens, UniProt P41162-2 1-143).
T12 sequence: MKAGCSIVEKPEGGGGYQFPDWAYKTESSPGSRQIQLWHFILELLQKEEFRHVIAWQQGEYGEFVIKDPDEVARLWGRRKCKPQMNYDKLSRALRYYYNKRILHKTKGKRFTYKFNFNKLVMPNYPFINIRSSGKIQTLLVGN
The conditions noted are these: protein: recombinant; tags: N-terminal GST; dsDNA, one strand shown. The method, boiled down: as §1

A further assay has as its target ETV6 (Homo sapiens, UniProt P41212 1-452). The conditions noted are these: protein: recombinant; tags: N-terminal GST; dsDNA, one strand shown. The method, boiled down: as §1

Chain of CRX (O43186 whole entry): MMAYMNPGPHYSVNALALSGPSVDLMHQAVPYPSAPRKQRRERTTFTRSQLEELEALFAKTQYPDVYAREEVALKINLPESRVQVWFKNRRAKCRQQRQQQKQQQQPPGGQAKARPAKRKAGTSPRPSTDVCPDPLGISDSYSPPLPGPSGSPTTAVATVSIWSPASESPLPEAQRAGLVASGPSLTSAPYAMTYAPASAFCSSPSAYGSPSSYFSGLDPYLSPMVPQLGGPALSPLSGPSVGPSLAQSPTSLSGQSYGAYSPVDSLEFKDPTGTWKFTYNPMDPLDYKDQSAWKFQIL
Chain of ETV5 (P41161 whole entry): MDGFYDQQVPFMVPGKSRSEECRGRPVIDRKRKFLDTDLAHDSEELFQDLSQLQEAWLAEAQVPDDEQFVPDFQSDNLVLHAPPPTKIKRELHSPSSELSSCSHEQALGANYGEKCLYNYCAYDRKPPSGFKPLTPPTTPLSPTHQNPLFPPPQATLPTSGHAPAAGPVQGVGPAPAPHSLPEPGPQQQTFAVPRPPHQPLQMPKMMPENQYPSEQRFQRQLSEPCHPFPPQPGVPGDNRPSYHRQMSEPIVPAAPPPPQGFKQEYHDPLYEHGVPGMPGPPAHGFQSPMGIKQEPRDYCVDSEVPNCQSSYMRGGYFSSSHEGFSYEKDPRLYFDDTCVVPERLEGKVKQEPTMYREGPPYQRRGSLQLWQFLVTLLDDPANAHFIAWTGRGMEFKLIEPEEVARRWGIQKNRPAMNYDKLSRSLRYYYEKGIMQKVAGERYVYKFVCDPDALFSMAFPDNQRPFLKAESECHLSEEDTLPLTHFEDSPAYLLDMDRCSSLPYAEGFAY
Chain of HSF1 (Q00613 whole entry): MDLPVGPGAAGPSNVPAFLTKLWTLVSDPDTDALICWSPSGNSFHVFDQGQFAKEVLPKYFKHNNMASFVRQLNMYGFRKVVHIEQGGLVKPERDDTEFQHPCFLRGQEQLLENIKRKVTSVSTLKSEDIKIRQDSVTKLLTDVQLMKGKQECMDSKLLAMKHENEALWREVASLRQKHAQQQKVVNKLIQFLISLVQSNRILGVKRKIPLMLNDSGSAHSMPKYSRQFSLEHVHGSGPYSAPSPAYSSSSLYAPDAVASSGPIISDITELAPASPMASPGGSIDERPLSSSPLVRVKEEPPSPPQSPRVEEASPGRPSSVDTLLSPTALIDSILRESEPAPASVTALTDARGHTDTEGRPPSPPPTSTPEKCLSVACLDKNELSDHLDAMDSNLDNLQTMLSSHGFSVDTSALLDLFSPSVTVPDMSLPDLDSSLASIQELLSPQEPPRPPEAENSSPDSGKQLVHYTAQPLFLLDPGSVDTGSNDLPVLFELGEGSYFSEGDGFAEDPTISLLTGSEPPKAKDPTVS
Chain of ETV6 (P41212 whole entry): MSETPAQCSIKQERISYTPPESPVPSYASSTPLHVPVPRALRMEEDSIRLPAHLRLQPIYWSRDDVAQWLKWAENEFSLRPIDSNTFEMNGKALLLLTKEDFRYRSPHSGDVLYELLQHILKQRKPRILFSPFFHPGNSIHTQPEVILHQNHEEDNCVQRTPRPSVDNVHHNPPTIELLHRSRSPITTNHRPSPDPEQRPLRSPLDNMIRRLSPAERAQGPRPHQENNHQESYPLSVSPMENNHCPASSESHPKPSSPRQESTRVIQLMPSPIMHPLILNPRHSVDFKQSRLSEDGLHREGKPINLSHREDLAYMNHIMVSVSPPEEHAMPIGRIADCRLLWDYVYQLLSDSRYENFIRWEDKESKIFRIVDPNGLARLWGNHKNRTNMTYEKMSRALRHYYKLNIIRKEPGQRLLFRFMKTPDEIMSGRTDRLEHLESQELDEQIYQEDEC

Take CTTGCG: the binding signal in the assay with FEV is 1.32 fold enrichment (6-mer frequency, TF over GST control); with ETV5, 1.36 fold enrichment (6-mer frequency, TF over GST control); with HSF1 it was 1.26 fold enrichment (6-mer frequency, TF over GST control); with SPIC it was 1.3 fold enrichment (6-mer frequency, TF over GST control); with ELF4 it was 1.27 fold enrichment (6-mer frequency, TF over GST control); in the assay with ELK4, 1.51 fold enrichment (6-mer frequency, TF over GST control). For the same sequence, the binding signal is 1.29 fold enrichment (6-mer frequency, TF over GST control) in the assay with ETV2; 1.46 fold enrichment (6-mer frequency, TF over GST control) with ELF3; 1.13 fold enrichment (6-mer frequency, TF over GST control) in the assay with CRX; 1.41 fold enrichment (6-mer frequency, TF over GST control) with ETV1; 1.41 fold enrichment (6-mer frequency, TF over GST control) with ERF; 1.39 fold enrichment (6-mer frequency, TF over GST control) in the assay with ETV3L. For the same sequence, the binding signal with ETS2 is 1.28 fold enrichment (6-mer frequency, TF over GST control); with SPDEF, 1.25 fold enrichment (6-mer frequency, TF over GST control); in the assay with ETV7, 1.3 fold enrichment (6-mer frequency, TF over GST control); in the assay with ELF5, 1.28 fold enrichment (6-mer frequency, TF over GST control); with ETV3, 1.42 fold enrichment (6-mer frequency, TF over GST control); with ETV6, 1.37 fold enrichment (6-mer frequency, TF over GST control).
